Screens from PubChem.
Mdm2-MdmX inh: inhibitors of human Mdm2-MdmX association, primary screen, cell-based, luminescence, split luciferase, SaOS-2, uHTS; inhibition, % at 8 µM; AID 485346, 2010; actives 3% (n = 330,000); SaOS-2 split-luciferase Mdm2/MdmX complementation;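 active = inhibition of at least 50% at 8 µM in the primary screen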
Target sequence (O15151 whole entry, looked up): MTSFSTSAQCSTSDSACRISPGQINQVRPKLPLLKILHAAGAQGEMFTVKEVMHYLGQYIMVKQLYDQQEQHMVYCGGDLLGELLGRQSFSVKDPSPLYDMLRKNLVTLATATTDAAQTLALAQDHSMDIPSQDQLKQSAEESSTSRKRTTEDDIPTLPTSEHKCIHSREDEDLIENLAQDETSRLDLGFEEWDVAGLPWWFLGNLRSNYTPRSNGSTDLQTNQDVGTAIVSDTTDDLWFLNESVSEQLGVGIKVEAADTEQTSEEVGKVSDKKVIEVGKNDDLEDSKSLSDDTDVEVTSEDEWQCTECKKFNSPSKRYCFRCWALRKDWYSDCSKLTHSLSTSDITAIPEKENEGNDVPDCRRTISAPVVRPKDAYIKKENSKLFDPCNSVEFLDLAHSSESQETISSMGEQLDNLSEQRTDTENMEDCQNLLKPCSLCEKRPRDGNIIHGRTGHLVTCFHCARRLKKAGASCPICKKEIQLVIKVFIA
Target sequence (Q00987 whole entry, looked up): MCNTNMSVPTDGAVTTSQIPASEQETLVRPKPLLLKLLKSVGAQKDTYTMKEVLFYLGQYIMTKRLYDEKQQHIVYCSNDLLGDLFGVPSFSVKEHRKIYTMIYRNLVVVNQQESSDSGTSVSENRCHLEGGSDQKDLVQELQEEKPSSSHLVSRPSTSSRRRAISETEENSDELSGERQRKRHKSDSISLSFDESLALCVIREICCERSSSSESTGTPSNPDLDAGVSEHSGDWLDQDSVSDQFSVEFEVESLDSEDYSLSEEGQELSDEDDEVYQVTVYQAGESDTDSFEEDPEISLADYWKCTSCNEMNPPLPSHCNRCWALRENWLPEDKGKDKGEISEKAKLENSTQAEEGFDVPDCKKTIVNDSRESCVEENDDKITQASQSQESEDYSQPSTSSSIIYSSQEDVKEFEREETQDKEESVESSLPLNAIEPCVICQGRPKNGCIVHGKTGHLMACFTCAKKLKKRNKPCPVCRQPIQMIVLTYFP
NTR1 ag: agonists of human NTR1, primary screen, imaging, U2OS cells, beta-arrestin-GFP, high content. Neurotensin receptor type 1 (Homo sapiens), P30989. NTR1-U2OS beta-arrestin-GFP spot imaging, agonist mode. activation, % at 20 µM. actives 0.17% (n = 330,000);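 active = activation at or above 40% of the spot to cytoplasm intensity ratio, with at least 20 cells analyzed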;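 note: 0% = DMSO without peptide and 100% = 100 nM NTR1 peptide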
Jurkat NFkB inh: inhibitors of induced NF-kB luciferase reporter, primary screen, TCR NF-kB activation inhibitor project, cell-based, luminescence, uHTS | inhibition, % at 4 µM | AID 435003, 2010 | Jurkat, PMA/ionomycin-induced NF-kB luciferase reporter | actives 0.53% (n = 330,000); in the data active = inhibition above about 50%
Beta apoptosis: inhibitors of cytokine-induced beta cell apoptosis, primary screen, luminescence. INS-1E cytokine-induced death, ATP luminescence, 48 h; percent of positive-control rescue, neutral wells zero. protection from apoptosis, % (concentration not given with the values). actives 0.8% (n = 300,000);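 active = Every replicate reaches about 75%, or at least half do and their mean reaches it too, limit read from the data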;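 note: 0% = cytokine-treated negative control wells and 100% = positive control rescue; higher means more ATP so stronger rescue from cytokine killing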
Bfl-1 A1 inh: caspase 3/7 activation in MEF A1-2A-BIM cells, primary screen, A1 inhibitor project, cell-based, luminescence, HTS. Caspase-Glo 3/7 luminescence, 3 h; percent of clofoctol response, vehicle zero. caspase activation, % (no concentration beside the values). actives 0.066% (n = 330,000). AID 2462, 2010;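 active = over half of replicate activation scores above 10%, or exactly half above 10 with the replicate mean above 10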
697 NFkB inh: inhibitors of PMA/ionomycin-induced NF-kB reporter, 697 cells, primary screen, B-cell NF-kB inhibitor project, cell-based, luminescence, uHTS | inhibition, % at 4 µM | 697 B-cell NF-kB luciferase reporter, 16 h | actives 0.33% (n = 330,000); in the data active = inhibition above about 35%
Jurkat NFkB conf: PMA/ionomycin-induced NF-kB reporter inhibitors, Jurkat retest, confirmation, T-cell NF-kB inhibitor project, cell-based, luminescence, single concentration; shares compounds with Jurkat NFkB inh; Jurkat NF-kB luciferase, 16 h; inhibition, % at 4 µM; actives 27% (n = 2,700); AID 435020, 2010;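 active = inhibition reaching about 45% at 4 µM in either replicate, limit read from the data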;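 note: plate controls were PMA/ionomycin stimulated DMSO wells for no effect and unstimulated DMSO wells for full effect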
The depositor's hits bear a star; nt = no result shown. Hits are enriched below; roughly 3.8% of the tested compounds scored in any of these assays.

SMILES	Mdm2-MdmX inh	NTR1 ag	Jurkat NFkB inh	Beta apoptosis	Bfl-1 A1 inh	697 NFkB inh	Jurkat NFkB conf
CC(C)(C)OC(=O)N[C@@H](Cc1ccccc1)c1nnc(SCC(N)=O)o1	4	0	-6	-2	0	-9	nt
COc1ccccc1NC1=CC(=O)CC(c2ccccc2)C1 (stereo not given)	29	-2	52*	8	0	-29	12
CCOc1ccc(Cc2c(Cl)nc(SC)nc2N(C)C)cc1	45	0	60*	23	1	-70	27
CC1(C)Cc2c(cnn2-c2cccc(F)c2)C(NC(=O)CSc2ccncc2)C1 (stereo not given)	20	1	6	4	0	8	nt
Cc1ccc(O)c(NC(=O)Cc2ccc3ccccc3c2)c1	5	0	74*	-1	2	-23	37
Nc1ncnc2c1ncn2[C@H]1C[C@H](O)[C@@H](CO)O1	-13	0	0	-3	0	18	nt
CS(=O)(=O)c1ccc(Sc2nc3ccccc3s2)c([N+](=O)[O-])c1	23	8	94*	-24	0	-24	58*
Cc1ccc(CN2C(=O)c3ccccc3Sc3ccc(C(=O)NCCCN4CCOCC4)cc32)cc1	47	1	-5	-2	-2	-4	nt
Fc1ccccc1-c1nnc2ccc3ccccc3n12	33	1	0	-1	0	-5	nt
CNc1ccc(/C=C(\C#N)c2ccccn2)cc1[N+](=O)[O-]	8	0	-195	14	-4	-59	-50
CC(=O)Oc1ccc(-c2csc(Nc3cccc(C)n3)n2)cc1	-143	16	-151	nt	-1	-135	-80
CN(c1ccc(C(=O)Nc2ccc(F)cc2F)cc1)S(=O)(=O)c1ccccc1	28	1	2	8	0	-16	nt
Cc1nonc1OCCN1CCN(c2ccc([N+](=O)[O-])cc2)CC1	19	0	58*	5	1	-18	24
Cn1cc(CNC(=O)C2CCC(=O)N(Cc3cccc(C(F)(F)F)c3)C2)cn1 (stereo not given)	25	0	0	-7	0	5	nt
O=C(Nc1ccc(F)cc1)c1ccc(CN2CCc3ccccc3C2)cc1	24	0	58*	-2	-3	-13	42
O=C(NCc1ccc(Cl)cc1)c1cc([N+](=O)[O-])ccc1Cl	16	2	60*	-6	0	15	12
O=C(/C=C/c1ccc(Cl)cc1Cl)N1CCc2ccccc21	-148	1	-155	12	-11	-195	-88
COC(=O)[C@H](CC(C)C)NCc1cccc(CN[C@@H](CC(C)C)C(=O)OC)c1	13	-6	7	-9	0	-12	nt
COc1ccc(CNC(=O)CNS(=O)(=O)c2cccc(C#N)c2)cc1OC	nt	nt	nt	3	1	nt	nt
Cc1ccc(S(=O)(=O)N2CCCCC2CCNC(=O)C(=O)NCc2ccccc2)cc1 (stereo not given)	18	4	63*	22	2	-57	19
CCOC(=O)CSc1nc2cc3c(cc2cc1C#N)OCO3	-211	-1	-200	-1	0	-161	-90
COc1ccc(Nc2nc3cc(C)ccc3cc2C#N)c(OC)c1	39	0	65*	1	2	-51	46
CCCCN(C(=O)CN(C)CC(=O)Nc1cccc(OC)c1)c1c(N)n(CCCC)c(=O)[nH]c1=O	2	1	3	-3	1	4	nt
CN(C)CCCN(C(=O)CCc1ccccc1)c1nc2ccc(F)cc2s1	18	-1	8	1	0	14	nt
Cc1ccc(O)c(NC(=O)CSc2ccc(Cl)cc2)c1	26	1	69*	5	1	-12	35
